Bioassay records from PubChem BioAssay.
ATXN2 expr inh – inhibitors of ATXN2 expression | HEK-293 ATXN2-luciferase reporter, luminescence, 24 h | Potency, µM (titrated, usually from 57 µM), hits mostly inhibitors | 0.72% of 360,000 active | AID 1745845; note: nearly all actives have a fitted effect of over 55% in size
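qHTS (up to 57 uM final) was run with 24 h compound exposure of reporter cells at 37 °C. Each well was multiplexed: SteadyGlo luminescence measured ATXN2-luciferase expression after a fluorogenic Gly-Phe-AFC viability readout (25 uM final).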
A549 viability – counter-screen for Nrf2 inhibitors: cytotoxicity in A549 cells. A549 ARE-Fluc cells, CellTiter-Fluor viability, 18-24 h. Potency, µM (top dose mostly 46 µM), most hits filed as inhibitors. 0.16% of 390,000 active
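Cytotoxicity counterscreen: CellTiter-Fluor fluorescence was measured in A549 ARE_Fluc cells after 18-24 h of compound exposure in a concentration series. The subsequent BugLite luminescent read reports ARE-luciferase activity.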
Nrf2 block – blocks Nrf2 signaling. A549 ARE-Fluc reporter, luciferase luminescence, 18-24 h. Potency, µM (series often up to 46 µM), hits mostly inhibitors. 2.1% of 360,000 active. AID 504444; note: nearly all actives have a fitted effect of over 60% in size
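A549 ARE_Fluc cells, 5000/well, 5% FBS OPTI-MEM; compounds in dose-response, 18-24 h at 37 °C/5% CO2; CellTiter-Fluor viability read (Ex 405/Em 525), then BugLite luciferase luminescence = Nrf2 activity.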
HepG2 viability – counter-screen for TGF-b inhibitors: cytotoxicity in HepG2 cells | Potency, µM (doses to about 46.1 µM), actives largely listed as cytotoxic | HepG2 CAGA-GFP viability, ATP luminescence, 18 h | AID 588856 | 0.76% of 410,000 active
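HepG2 CAGA-GFP cells (1000/well, DMEM with 1% FBS) received compound, then TGF-beta at 500 pg/mL final, and were incubated 18 hours at 37 degrees C. Viability was read by CellTiter-Glo luminescence. Media-only wells were set as complete cell-killing and DMSO as no toxicity.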
TGFb SMAD3 inh – blocks TGF-b signaling; 1.2% of 410,000 active; HepG2 CAGA-GFP TGF-b/SMAD3 reporter, GFP fluorescence, 18 h; TGF-beta stimulated, 500 pg/mL final; Potency, µM (doses to about 46.1 µM), hits mostly inhibitors; note: nearly all actives have a fitted effect of over 65% in size
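Inhibition was scored as loss of TGF-beta-induced (500 pg/mL final, 18 hours, 37 degrees C) GFP in HEPG2 cells carrying a CAGA-GFP reporter, in DMEM with 1% FBS. Well GFP was summed per cell; Activity was normalised to unstimulated and stimulated DMSO wells, then concentration-response fitting.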
S2 tox – reduces viability in counter-screen for ATXN expression inhibitors | AID 651635 | Potency, µM (highest dose often 56.7 µM), most hits filed as cytotoxic | S2 cells (HEK-293 line with an ATXN2-luciferase reporter) viability, CellTiter-Fluor protease fluorescence, 24 h | 0.49% of 400,000 active; note: nearly all actives have a fitted effect of over 40% in size
Numbers stand for hits; - = inactive; ? = inconclusive; . = no result given; [ ] = dose if it differs, or a comment. Sampled rows, rich in hits. Any-hit rate of the full collection: about 3.8%. Calls come from the whole dose curve; as a rule, active = well fitted curve in the direction sought with a large enough effect; inconclusive = small, poorly fitted or top-dose-only effect, or another doubt; inactive = no such curve, though single readings can be large; an effect the other way counts as inactive or inconclusive.

SMILES | ATXN2 expr inh | A549 viability | Nrf2 block | HepG2 viability | TGFb SMAD3 inh | S2 tox
CC(C)(C)c1ccc(-n2ncc3c2CCCC3NC(=O)C2=NNC(=O)CC2)cc1 (stereo unspecified) | - | - | 8.2µM | - | - | -
CCOC(=O)c1cnn(-c2ccc(C(=O)Nc3cc(OC)c(OC)c(OC)c3)cc2)c1N | - | - | . | - | - | -
C(#Cc1ccccc1)C[N+]1(CC#Cc2ccccc2)CCCCC1 | -[11.3 µM] | - | 12µM | - | - | ?
CC(C)NC(=O)N(C)C[C@H]1Oc2c(NC(=O)Nc3ccc(C(F)(F)F)cc3)cccc2C(=O)N([C@H](C)CO)C[C@@H]1C | - | ? | ? | - | ? | ?
O=C(O)c1cc(O)c2c(c1)[C@@H]([C@H]1c3cc(C(=O)O)cc(O)c3C(=O)c3c(O[C@@H]4O[C@H](CO)[C@@H](O)[C@H](O)[C@H]4O)cccc31)c1cccc(O[C@@H]3O[C@H](CO)[C@@H](O)[C@H](O)[C@H]3O)c1C2=O | - | - | - | - | 14µM | -
COc1ccccc1NS(=O)(=O)c1cccc(NC(=O)Nc2ccc(Cl)cc2)c1 | ? | ? | ? | 13µM | ? | ?
O=C(Cc1ccc(Cl)cc1)NCCc1cnc[nH]1 | - | - | - | - | - | -
O=C(NCc1cccnc1)/C(=C/c1ccc(-c2cccc(Cl)c2)o1)S(=O)(=O)c1ccccc1 | ? | - | - | - | ? | -
CC(C)CN(CCCNC(=O)c1cc(=O)[nH]c2ccc(S(=O)(=O)N3CCCCCC3)cc12)CC(C)C | - | - | . | - | - | -
O=C1c2ccccc2C(=O)C1c1ccc(Cl)cc1 | - | - | ? | - | - | -
CC1(C)Cc2ccccc2C(N/N=C/c2ccc(Cl)cc2)=N1 | - | - | ? | - | ? | -
O=S1(=O)CC(N2CCN(c3ccccn3)CC2)CN1C1CCCCC1 (stereo unspecified) | - | . | . | - | - | -
COc1cccc(NC(=O)Cn2c(=O)n(CC(=O)NCCc3ccccc3)c(=O)c3sccc32)c1 | . | - | - | - | - | .
COC(=O)c1ccc2c(=O)n(CCCCCC(=O)N3CCN(c4ccc(OC)cc4)CC3)c(=O)[nH]c2c1 | . | - | . | - | - | .
CC(C)=CCC/C(C)=C/CNC(=O)C[C@H]1C[C@H](C(=O)N(C(C)C)C(C)C)[C@@]2(C)c3[nH]c4cc(-c5ccco5)ccc4c3CCN2C1=O | ? | ? | 23µM | - | 13µM | ?
COc1ccc(S(=O)(=O)NCC2CCC(C(=O)O)CC2)cc1 (stereo unspecified) | . | - | - | - | - | -
O=S(=O)(Nc1cccc2cccnc12)c1ccc2ccccc2c1 | . | - | 5.2µM | - | ? | .
Cc1ccc(Cl)cc1N1CCN(C(=O)CCCn2c(=O)[nH]c3ccc(Br)cc3c2=O)CC1 | ? | - | -[9.27 µM] | - | 11.2µM | ?
CCN(CC)CCN(C(=O)c1cc2c(ccc3ccccc32)oc1=O)c1nc2cc3c(cc2s1)OCCO3 | - | ? | ? | - | 13µM | -
CC1CCN(S(=O)(=O)c2ccc3c(c2)oc(=O)n3CC(=O)O)CC1 | . | - | . | - | - | .
CCOC(=O)N1CCC(NS(=O)(=O)c2ccc(NC(C)=O)c(Cl)c2)CC1 | - | - | 12µM | - | - | -
COc1cc(OC)nc(-n2ncc(Br)c(Br)c2=O)n1 | ? | ? | ? | 11.2µM | 3.55µM | .
COc1ccc(Cl)cc1NC(=O)CN1CCN(Cc2ccccc2)CC1 | - | - | ? | - | - | -
CC(=O)N1CCc2c(sc3c2c(=O)n(Cc2ccccc2)c(=O)n3Cc2ccc(Cl)cc2)C1 | - | - | - | - | - | -
Cc1ccc(NC(=O)C2CCN(S(=O)(=O)c3cc([N+](=O)[O-])ccc3Cl)CC2)nc1 | . | - | 20.6µM | - | ? | ?
SMILES | ATXN2 expr inh | A549 viability | Nrf2 block | HepG2 viability | TGFb SMAD3 inh | S2 tox
CC(C)CN(C(=O)COC(=O)c1cc2ccccc2cc1O)c1c(N)n(Cc2ccccc2)c(=O)[nH]c1=O | - | - | ? | - | - | -
CCn1c2ccccc2c2cc(NC(=O)COC(=O)c3cccc(S(=O)(=O)NC)c3)ccc21 | 16µM | - | - | - | - | -
OC(CN1c2ccccc2Sc2ccccc21)Cn1nnc2ccccc21 (stereo unspecified) | - | - | - | 17.8µM | - | ?
C=CCn1cc(C(=O)NCCOC)c(=O)c2cc(S(=O)(=O)N3CCCCCC3)ccc21 | . | - | - | 10µM | ? | -
COc1ccc(-c2cnc(SCC(=O)Nc3ccc4c(c3)OCO4)n2Cc2ccco2)cc1 | - | - | ? | - | ? | -
CCCCCn1c(CN2CCN(c3cccc(Cl)c3)CC2)nc2c1c(=O)[nH]c(=O)n2C | 25.1µM | - | ? | - | ? | ?
CCOC(=O)C1(C)CCCCCN1C(=O)/C=C/c1ccccc1 (stereo unspecified) | - | . | . | 1µM | - | -
O=C(Nc1ccc(Cl)cc1Cl)c1cc(S(=O)(=O)N2CCC3(CC2)OCCO3)ccc1F | . | - | . | - | - | .
O=C1NC(=S)S/C1=C\c1cc2ccccc2nc1N1CCCCC1 | - | - | 20.6µM | - | - | -
O=C1C(Cc2ccccc2)Nc2ncnc(N3CCCCC3)c2N1Cc1ccccc1 (stereo unspecified) | - | - | - | - | - | -
Cc1cc(C)cc(NC(=O)C(Cc2ccccc2)NS(=O)(=O)c2ccc3c(c2)CCC(=O)N3)c1 (stereo unspecified) | - | - | - | - | - | -
O=[N+]([O-])c1ccc(-c2nc(NCc3cccnc3)c3ccccc3n2)cc1 | - | - | - | - | - | -
O=C(Nc1cccc(S(=O)(=O)c2cccc(NC(=O)C3CC3)c2)c1)C1CC1 | - | - | 8.2µM | - | - | -
Cc1ccc(C(=O)NCC(=O)NCC(c2cccs2)N(C)C)cc1C (stereo unspecified) | - | - | - | - | - | -
CCCCCn1ncc2c3sc(C)cc3n(C)c2c1=O | . | - | ? | . | . | .
COc1ccc(OC)c2sc(N(CCCN(C)C)C(=O)CCS(=O)(=O)c3ccccc3)nc12 | ? | - | - | - | ? | .
Cc1ccc(C(=O)N2CCC(N3CCC(C(=O)N4CCOCC4)CC3)CC2)cc1C | - | - | - | - | - | ?
COC(=O)C1=C(C)NC(=O)/C1=C\c1cc(C)n(-c2c(C)cccc2C)c1C | - | 21µM | 23µM | - | - | ?
COc1ccc(-c2nc3ccccc3n2Cc2ccccc2)cc1 | - | - | - | - | ? | ?
Cc1ccccc1C(O)c1ccncc1 (stereo unspecified) | - | - | . | 18µM | - | -
COC(=O)c1ccc(NC(=O)c2nc(S(=O)(=O)Cc3cccc(C)c3)ncc2Cl)cc1 | ? | ? | ? | 22µM | ? | 28µM
N#Cc1cc2sc3nnc(-c4ccncc4)n3c2cc1C#N | - | - | 6.51µM | - | - | -
O=C(Nc1ccc(S(=O)(=O)N2CCCCC2)cc1)c1ccc(F)cc1 | - | - | 29µM | - | - | -
CCc1nnc(NC(=O)c2ccc(S(=O)(=O)N3CCCCCC3)cc2)s1 | - | ? | - | - | - | -
